Bioassay records from PubChem.
NS1 function inh – inhibitors of influenza NS1 protein function; 270,000 tested, 0.4% active; Potency, µM (highest dose often 46.1 µM), without a hit: top-dose activity, positive = more growth; AID 2326; calls by dose curve; also: actives are rising curves; nearly all actives have a fitted effect of over 50% in size
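Growth recovery, yeast-based: influenza A NS1 expressed in S. cerevisiae causes slow growth, and suppressors are detected by OD600. The parent strain without NS1 is used as positive control.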
Pf growth 48h – inhibits P. falciparum growth in the first generation, 48 h. P. falciparum luciferase growth in erythrocytes, 48 h. Potency, µM (series often up to 28.7 µM), for the others: at the top dose activity change, negative = inhibition, usual class: inhibitors. 310,000 tested, 5.9% active. AID 504832; also: % is scaled to controls: 0 for no effect and ±100 for the full control effect
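Erythrocytes infected with P. falciparum carrying an integrated firefly luciferase reporter (2% hematocrit, 0.1% parasitemia final) were exposed to compounds in RPMI 1640 with 0.5% Albumax at 37 C, 5% CO2. Growth inhibition was scored as reduced luminescence.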
AMA1-RON2 inh – inhibitors of Plasmodium falciparum AMA1-RON2 interaction | AlphaScreen AMA1-biotinylated RON2 peptide binding | AID 720542 | Potency, µM (highest dose often 58.2 µM), inactives show top-dose activity change, negative = inhibition, usual class: inhibitors | 360,000 tested, 0.2% active;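 also: 0% = vehicle wells and -100% = peptide control; nearly all actives have a fitted effect of over 45% in size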
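AMA1 (3D7) with his tag at 25 nM final met compounds first, then biotinylated RON2 peptide at 25 nM; detection used donor plus acceptor beads, 10 µg/mL apiece, read by AlphaScreen after 30 min at room temperature.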
Sm TGR inh – blocks Schistosoma mansoni thioredoxin glutathione reductase. purified TGR, DTNB reduction, TNB absorbance 405 nm. Potency, µM (highest dose often 114 µM), for the others: at the highest dose activity change, negative = inhibition, hits mostly inhibitors. 360,000 tested, 3% active. AID 485364; also: % is scaled to controls: 0 for no effect and ±100 for the full control effect; nearly all actives have a fitted effect of over 60% in size
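TGR 20 nM + NADPH 100 uM (dispensed conc.), cpd preinc 15 min RT; start with NADPH (500 uM addition) then DTNB (15 mM addition). Kinetic TNB absorbance, 405 nm filter. Four-parameter Hill fit across titration.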
Pf growth 96h – P. falciparum growth inhibition at 96 hour, primary screen for plastid delayed-death inhibitors. AID 504834. P. falciparum luciferase reporter growth, 96 h. Potency, µM (top dose mostly 28.7 µM), inactives show at the highest dose activity change, negative = inhibition, most hits filed as inhibitors. 320,000 tested, 6.9% active; also: % is scaled to controls: 0 for no effect and ±100 for the full control effect
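Compounds incubated with erythrocytes infected by luciferase-expressing P. falciparum (2% hematocrit, 0.05% parasitemia final) for 96 hours, 37 C in 5% CO2. Growth inhibition scored as decreased luciferase luminescence.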
An asterisk follows results filed as active; [ ] = another dose, or the depositor's remark. This is a sample that favours compounds with a hit; in the whole collection about 11% have one here. Unless noted, calls follow the shape of the dose curve; as a rule, active = well fitted curve in the direction sought with a large enough effect; inconclusive = small, poorly fitted or top-dose-only effect, or another doubt; inactive = no such curve, though single readings can be large; an effect the other way counts as inactive or inconclusive. Potency is read from the fitted curve at half-maximal effect.

CCOC(=O)c1c(-c2ccc(C)o2)csc1NC(=O)CN1CCCCC1 was read as Pf growth 48h inconclusive, AMA1-RON2 inh -5%, Sm TGR inh 8.9µM* and Pf growth 96h inconclusive.
Screening CCOc1ccc(S(=O)(=O)N2CCCC(C(=O)NCc3cccnc3)C2)cc1Cl (centres undefined) returned NS1 function inh 9%, Pf growth 48h -7%, AMA1-RON2 inh 11%, Sm TGR inh -6% and Pf growth 96h inconclusive.
`N#Cc1c(N)oc(-c2ccco2)c1-c1ccco1` gave NS1 function inh -13%, Pf growth 48h 11%, AMA1-RON2 inh -10%, Sm TGR inh 35µM* and Pf growth 96h -2%.
`O=C(c1cnc(N2CCOCC2)c2ccccc12)N1CCN(c2ccccc2)CC1` gave Sm TGR inh -5%.
`O=C(Nc1ccccc1C(F)(F)F)c1cc(-c2ccc3c(c2)OCCO3)on1` gave Sm TGR inh 2%.
`COc1ccc(C(=O)CN2C(=O)NC3(CCc4ccccc43)C2=O)cc1` (centres undefined) gave NS1 function inh 5%, Pf growth 48h 81%, AMA1-RON2 inh -4%, Sm TGR inh 0% and Pf growth 96h 0%.
For O=C(NC1CCCCCC1)c1ccco1 the results were NS1 function inh -7%, Pf growth 48h 18%, AMA1-RON2 inh 5%, Sm TGR inh -2% and Pf growth 96h inconclusive.
N/C(=N\OC(=O)c1ccccc1Br)c1cccc([N+](=O)[O-])c1 was read as NS1 function inh -6%, AMA1-RON2 inh -14%, Sm TGR inh -16% and Pf growth 96h 311%.
`CCOC(=O)/C(C#N)=C\C1=C(N2CCOCC2)CC(C)(C)OC1` gave Pf growth 48h 3%, AMA1-RON2 inh 8%, Sm TGR inh 32µM* and Pf growth 96h -18%.
CS(=O)(=O)Nc1ccc(C2=NN(C(=O)c3ccco3)C(c3cccc(F)c3)C2)cc1 (centres undefined) was read as Pf growth 48h 13µM*, AMA1-RON2 inh 11%, Sm TGR inh -20% and Pf growth 96h inconclusive.
Cc1cc(Br)cn2c(Cc3ccsc3)c(-c3ccc(F)cc3)nc12 was read as AMA1-RON2 inh -3%.
For O=C(CC1C(=O)NCCN1Cc1ccc(Cl)c(F)c1)NC1CCC1 (centres undefined) the results were NS1 function inh 15%, Pf growth 48h inconclusive, AMA1-RON2 inh 13%, Sm TGR inh 40µM* and Pf growth 96h -12%.
Screening Cc1oc(-c2ccccc2)nc1CS(=O)CC(=O)NC1CCCC1 (centres undefined) returned NS1 function inh inconclusive, Pf growth 48h 5%, AMA1-RON2 inh -5%, Sm TGR inh 7.9µM* and Pf growth 96h inconclusive.
`CC(C)Sc1nc(NCc2ccco2)c2c3c(sc2n1)COC(C)(C)C3` gave NS1 function inh -58%, Pf growth 48h inconclusive, AMA1-RON2 inh -2%, Sm TGR inh 22µM* and Pf growth 96h inconclusive.
`CCC(=O)c1cc2c(cc1NC(=O)C(C)C)OCCO2` gave NS1 function inh 2%, Pf growth 48h -2%, AMA1-RON2 inh 8%, Sm TGR inh -15% and Pf growth 96h 2.3µM*.
Screening Cc1ccccc1-c1nc2c(c(SCc3cccc(Cl)c3)n1)Cc1c(CO)cnc(C)c1O2 returned Sm TGR inh -3%.
`CCOc1ccc(C(CC(=O)O)NC(=O)C(Sc2ccccc2)c2ccccc2)cc1` (centres undefined) gave Pf growth 48h 1%, AMA1-RON2 inh 5%, Sm TGR inh 22% and Pf growth 96h 0%.
Cc1occc1C(=O)NCc1cccc(CNC(=O)c2ccoc2C)c1 was read as NS1 function inh -8%[9.22 µM], Pf growth 48h 5%, AMA1-RON2 inh 0%, Sm TGR inh 40µM* and Pf growth 96h 2%.
For O=C(Nc1ccc(Nc2ccncc2)cc1)c1ccc([N+](=O)[O-])cc1 the results were NS1 function inh 3%, Pf growth 48h 2.6µM*, AMA1-RON2 inh -4%, Sm TGR inh -3% and Pf growth 96h 1.7µM*.
`COc1cc(C2OC(=O)c3c2ccc(OC)c3OC)ccc1O` (centres undefined) gave Pf growth 48h 7.4µM*, Sm TGR inh 28µM* and Pf growth 96h -21%.
